Measured values reported in PubChem BioAssay (NCATS).
“And” between values parts separate entries of the source, which are not always exact repeats. Identical values can stand only once. Records with an inconclusive call do not appear. The source made the active and inactive calls. Unless noted, calls come from the whole dose curve; as a rule, active = well fitted curve in the direction sought with a large enough effect; inconclusive = small, poorly fitted or top-dose-only effect, or another doubt; inactive = no such curve, though single readings can be large; an effect the other way counts as inactive or inconclusive.

Key:
[1] = target: Cytochrome P450 1A2 (Homo sapiens) (UniProt P05177); assay: p450-cyp1a2 (AID 410; calls by dose curve; note: potency is the fitted concentration of half-maximal effect)
Procedure, shortened: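 Luminescent demethylation readout: Luciferin-ME (100uM, equal to Km) turned over by 20nM CYP1A2 for 60 min at room temperature after NADPH regeneration addition, following 10 min compound preincubation. Normalization used 57 uM furafylline as full inhibition.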

[2] = target: Glucocorticoid receptor (Homo sapiens) (UniProt P04150); assay: GR-GFP Redistribution (AID 450;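 active = compounds whose dose series gives a full or clear partial fitted curve of increased nuclear translocation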; note: potency is the fitted concentration of half-maximal effect); details: U2OS GR-GFP nuclear translocation, laser cytometry, 2 h
[3] = target: Glucocorticoid receptor (Homo sapiens) (UniProt P04150); assay: GR-EFC Redistribution (AID 451; calls by dose curve; note: potency is the fitted concentration of half-maximal effect); details: CHO-K1 GR-EFC translocation, beta-gal luminescence, 2 h
Procedure, shortened: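 CHO-K1 cells expressing nuclear EA and GR-ED fragments of b-gal; compounds titrated up to 46 uM final, 2 h at 37 C. GR nuclear translocation read as complemented b-gal luminescence after 1 h RT detection.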

[4] = target: 3',5'-cyclic-AMP phosphodiesterase 4B (Homo sapiens) (UniProt Q07343); assay: qHTS Assay for Inhibitors of PDE-IV (AID 607; active = well fitted activation curve with a large enough effect in the main read-out, with a control signal flat, not every such curve was filed as active; note: % of control where 0% means no effect)
Procedure, shortened: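 ACTOne HEK293 cells carry a modified cAMP-gated CNG channel and express endogenous PDE4; plated 1000 cells/well, compounds up to 22.9 uM final. Membrane-potential dye fluorescence (ex 535/em 590) was read; parental cells received 10 uM forskolin + 100 uM RO 20-1724.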

[5] = target: Cytochrome P450 2C9 (Homo sapiens) (UniProt P11712); assay: qHTS Assay for Inhibitors and Substrates of Cytochrome P450 2C9 (AID 883); note: % is set by controls: 0 for no effect and ±100 for the full control effect; nearly all actives have a fitted effect of over 60% in size
Procedure, shortened: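 Signal: luciferase luminescence reporting luciferin produced by CYP2C9. Conditions: 10nM enzyme, Luciferin-H 100uM at KM, 25mM KPO4, 37C, 60 min NADPH-driven reaction. Reference: 57uM sulphaphenazole as 100% inhibition.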

[6] = target: Cytochrome P450 3A4 (Homo sapiens) (UniProt P08684); assay: qHTS Assay for Activators of Cytochrome P450 3A4 (AID 885); note: nearly all actives have a fitted effect of over 65% in size
Procedure, shortened: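 CYP3A4 activity: Luciferin-PPXE O-dealkylation, 25uM substrate, 200mM KPO4, RT throughout. Read-out is luciferase luminescence; higher values reflect activation.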

[7] = target: Ubiquitin carboxyl-terminal hydrolase 1 (Homo sapiens) (UniProt O94782); assay: Inhibitors of USP1/UAF1: Pilot qHTS (AID 504865);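 note: rhodamine fluorescence freed from ubiquitin-rhodamine substrate followed over time; top concentration of the series differs between compounds; % is set by controls: 0 for no effect and ±100 for the full control effect; nearly all actives have a fitted effect of over 35% in size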
Procedure, shortened: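 In 50mM HEPES pH 7.8 containing 0.5mM EDTA, 1mM TCEP, 0.1 mg/ml BSA and 0.01% Tween-20, 1nM USP1/UAF1 is exposed to compound for 15 min, then Ub-Rho (150nM final) is added and fluorescence is read over time.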

[8] = target: DNA dC->dU-editing enzyme APOBEC-3G (Homo sapiens) (UniProt Q9HC16); assay: qHTS for inhibitors of Vif-A3G interactions: Validation (AID 588379); note: 0% is about no effect
Procedure, shortened: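 Yellow fluorescence (Ex 488, Em 500-530) of Vif-coexpressing HeLa A3G-eYFP cells, scanned by Acumen cytometer, reports blocked A3G degradation. Cells plated at 700/well overnight at 37 deg C before compound addition, then a further overnight compound incubation at 37 deg C.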

[9] = system: Zika virus NS2B-NS3 protease; assay: Primary screen GU AMC qHTS for Zika virus inhibitors (AID 1347154); note: nearly all actives have a fitted effect of over 70% in size; note: potency is the fitted concentration of half-maximal effect;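 for activity change, negative = inhibition: 0% = no-inhibitor control and -100% = no-enzyme control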
Procedure, shortened: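 Unlinked Zika NS2B hydrophilic domain–NS3 protease complex at 25 nM in 10 mM Tris-HCl pH 8.0, 0.01% Tween 20, with an AMC peptide substrate. Fluorescence change (340/450 nm) over 15 min at room temperature, normalized to controls, fitted to 4-parameter Hill.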

[10] = AP1 Signaling Pathway (AID 357; active = well fitted curve in either direction with a large enough effect, not every such curve was filed as active;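 note: ME-180 reporter cells stimulated with EGF at its EC50 level; % is set by controls: 0 for no effect and ±100 for the full control effect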); details: ME-180 AP-1-bla reporter, EGF-induced, beta-lactamase ratio, 5 h; at 38 µM (top of the series)
Procedure, shortened: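 Titration-series screen for positive or negative modulators of EC50 EGF-induced signaling in ME-180 cells carrying an AP-1-driven beta-lactamase reporter. After 5 hours at 37 degrees Celsius, CCF4 460nm/530nm emission ratio gave %Activity; AC50 values derived.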

[11] = Stat Signaling Pathway (AID 446; active = well fitted curve in either direction with a large enough effect, not every such curve was filed as active;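 note: ME-180 cervical cancer cells given 40 pM IL-6 alongside compound; SIE-controlled beta-lactamase reporter measured as 460/530 nm FRET emission ratio; % is set by controls: 0 for no effect and ±100 for the full control effect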); details: ME-180 (cervical carcinoma) SIE beta-lactamase reporter, IL-6 stimulated, 5 h; at 38 µM (top of the series)
Procedure, shortened: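 Compound effects on IL-6-induced STAT reporter activity were measured in ME-180 cells. After overnight culture, cells were co-treated with 40 pM IL-6 for 5 hrs before beta-lactamase substrate loading at room temperature.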

[12] = target: Mitogen-activated protein kinase 10 (Mus musculus) (UniProt Q61831); assay: JNK3 AlphaScreen Assay (AID 530; active = well fitted curve in either direction with a large enough effect, not every such curve was filed as active;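 note: kinase came from lysate of stimulated human HepG2 cells; signal reports phosphorylation of biotinylated GST-cJun 1-79 at Ser73 with 10 µM ATP; % is set by controls: 0 for no effect and ±100 for the full control effect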)
Procedure, shortened: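 Activity was read by AlphaScreen after JNK3-containing HepG2 lysate (cytokine pre-activated) phosphorylated biotinylated GST-cJun with 10 uM ATP at room temperature. Phospho-Ser73 cJun antibody with Protein-A acceptor beads provided detection.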

[13] = target: Guanine nucleotide-binding protein G(i) subunit alpha-1 (Homo sapiens) (UniProt P63096); assay: qHTS Assay for Inhibitors of RGS12 GoLoco Motif Activity (Green Fluorophore) (AID 879);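 note: 0% = labeled peptide with Gαi1 and full inhibition = labeled peptide alone without protein; negative values mean loss of peptide binding seen as reduced polarization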
Procedure, shortened: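 A drop in FITC polarization marked displacement of the FITC-tagged RGS12 GoLoco peptide (10 nM) from Gαi1 (50 nM). Compounds were incubated 10 min at room temperature in Tris pH 7.5 buffer containing 150 mM NaCl, 0.1 mM GDP and 0.05% NP40; unlabeled peptide titration served as control.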

[14] = target: Cytochrome P450 3A4 (Homo sapiens) (UniProt P08684); assay: qHTS Assay for Inhibitors and Substrates of Cytochrome P450 3A4 (AID 884); note: potency is the fitted concentration of half-maximal effect; nearly all actives have a fitted effect of over 50% in size
Procedure, shortened: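 Luminescent readout of luciferin produced by CYP3A4 (20 nM) dealkylation of Luciferin-PPXE, 25 uM (its KM). NADPH-driven reaction ran 60 min at RT after 10 min compound preincubation; data scaled to 57 uM ketoconazole as 100% inhibition.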

[15] = target: Cytochrome P450 2D6 (Homo sapiens) (UniProt P10635); assay: qHTS Assay for Inhibitors and Substrates of Cytochrome P450 2D6 (AID 891); note: potency is the fitted concentration of half-maximal effect; nearly all actives have a fitted effect of over 60% in size
Procedure, shortened: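 Luminescent read-out of luciferin formed by 5 nM human CYP2D6 demethylating 30 uM Luciferin-ME EGE (Km level) over 60 min at room temperature after NADPH regeneration addition. Data normalized to full inhibition by 1.43 uM quinidine.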

[16] = target: Cytochrome P450 2C19 (Homo sapiens) (UniProt P33261); assay: qHTS Assay for Inhibitors and Substrates of Cytochrome P450 2C19 (AID 899); note: potency is the fitted concentration of half-maximal effect; nearly all actives have a fitted effect of over 60% in size
Procedure, shortened: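 Signal comes from luciferase acting on luciferin released by CYP2C19-mediated hydroxylation of Luciferin-H EGE, 10uM (KM). Assay mix: 5nM enzyme, 50mM KPO4; 60 min at 37C with NADPH regeneration. Data normalized against 57uM ketoconazole.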

[17] = target: Muscarinic acetylcholine receptor M1 (Rattus norvegicus) (UniProt P08482); assay: qHTS Assay for Antagonists of Acetylcholine Muscarinic M1 Receptor: Kinetic Measurement of Intracellular Calcium Response (AID 943); note: potency is the fitted concentration of half-maximal effect; nearly all actives have a fitted effect of over 75% in size
Procedure, shortened: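 Antagonism measured as reduction of carbachol-evoked (EC80, 100 nM final) calcium flux in rat M1-CHO cells after 10 min compound exposure. Fluo-4 signal read kinetically; ratio of maximal to basal fluorescence.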

[18] = target: Pyruvate kinase (Leishmania mexicana) (UniProt Q27686); assay: qHTS Validation Assay for Inhibitors of Leishmania Mexicana Pyruvate Kinase (AID 945);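 note: 0% = DMSO only neutral control wells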
Procedure, shortened: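 Pyruvate kinase activity of E451W LmPYK (0.2 nM) was followed as ATP output after 1 h at room temperature with 0.5 mM PEP and 0.1 mM ADP, detected by PKLight luminescence.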

[19] = target: Pyruvate kinase PKM (Homo sapiens) (UniProt P14618); assay: qHTS Assay for Activators of Human Muscle Pyruvate Kinase (AID 954; active = well fitted curve in the direction sought with a large enough effect, not every such curve was filed as active;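 note: 0% = uninhibited enzyme and -100% = no enzyme or full thiadiazolimine inhibition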)
Procedure, shortened: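 A coupled luminescent readout tracked ATP made from ADP by purified PKM2. Final conditions included 0.1 nM enzyme, PEP and ADP at 0.5 and 0.1 mM, pH 7.2 imidazole buffer with BSA, and a one-hour room-temperature reaction.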

[20] = target: Alpha-galactosidase A (Homo sapiens) (UniProt P06280); assay: Counterscreen for Glucocerebrosidase Inhibitors: qHTS Assay for Human alpha-Galactosidase at pH 4.5 (AID 992); note: 0% is about no effect
Procedure, shortened: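 Citrate buffer pH 4.5, Tween-20 0.005%. Enzyme 2 nM, substrate 80 uM, 20 min RT. Stop pH 10. Fluorescence Ex 365/Em 440. AC50 by Hill fit.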

[21] = target: alpha-glucosidase (Oryza sativa, rice) (UniProt Q653V4); assay: Counterscreen for Glucocerebrosidase Inhibitors: qHTS Assay for Rice alpha-Glucosidase at pH 5.0 (AID 997);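 note: 0% = full activity with enzyme and -100% = basal without enzyme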
Procedure, shortened: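 Endpoint fluorogenic assay at pH 5.0: compounds (0.7 nM to 77 uM) titrated against 4 nM rice enzyme and 400 uM 4-MU-alpha-glucoside for 20 min at room temperature; NaOH/glycine stop, read ex 365/em 440 nm, Hill-fitted AC50.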

Cytochrome P450 1A2 (Homo sapiens), sequence (P05177 whole entry, looked up): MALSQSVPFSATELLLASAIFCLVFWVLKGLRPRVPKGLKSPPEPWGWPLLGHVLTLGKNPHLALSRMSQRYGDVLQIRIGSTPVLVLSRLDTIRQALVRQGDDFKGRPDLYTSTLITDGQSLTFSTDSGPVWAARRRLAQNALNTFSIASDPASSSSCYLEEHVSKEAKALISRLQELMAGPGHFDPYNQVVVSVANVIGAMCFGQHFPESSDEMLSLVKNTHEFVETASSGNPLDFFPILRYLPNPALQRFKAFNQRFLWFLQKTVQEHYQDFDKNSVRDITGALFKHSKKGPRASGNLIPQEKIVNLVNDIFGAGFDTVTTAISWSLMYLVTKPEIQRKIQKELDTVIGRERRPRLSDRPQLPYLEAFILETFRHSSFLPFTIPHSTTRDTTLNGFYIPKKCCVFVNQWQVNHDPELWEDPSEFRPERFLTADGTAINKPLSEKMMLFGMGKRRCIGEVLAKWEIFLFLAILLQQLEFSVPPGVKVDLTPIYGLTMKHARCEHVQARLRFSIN
Cytochrome P450 3A4 (Homo sapiens), sequence (P08684 whole entry, looked up): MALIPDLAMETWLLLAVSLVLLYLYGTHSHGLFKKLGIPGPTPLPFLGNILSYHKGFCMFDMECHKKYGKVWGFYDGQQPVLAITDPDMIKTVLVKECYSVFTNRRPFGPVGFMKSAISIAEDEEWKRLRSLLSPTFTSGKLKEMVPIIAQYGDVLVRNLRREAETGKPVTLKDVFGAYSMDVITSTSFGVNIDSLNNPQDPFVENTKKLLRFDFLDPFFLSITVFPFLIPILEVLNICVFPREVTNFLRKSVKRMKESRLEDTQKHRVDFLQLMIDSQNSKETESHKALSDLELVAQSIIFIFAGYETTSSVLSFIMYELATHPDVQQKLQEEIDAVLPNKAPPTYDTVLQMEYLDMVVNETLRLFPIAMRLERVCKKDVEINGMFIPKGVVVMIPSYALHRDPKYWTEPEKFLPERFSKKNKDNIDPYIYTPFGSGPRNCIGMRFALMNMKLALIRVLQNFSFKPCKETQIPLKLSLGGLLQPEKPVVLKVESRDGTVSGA
Ubiquitin carboxyl-terminal hydrolase 1 (Homo sapiens), sequence (O94782 whole entry, looked up): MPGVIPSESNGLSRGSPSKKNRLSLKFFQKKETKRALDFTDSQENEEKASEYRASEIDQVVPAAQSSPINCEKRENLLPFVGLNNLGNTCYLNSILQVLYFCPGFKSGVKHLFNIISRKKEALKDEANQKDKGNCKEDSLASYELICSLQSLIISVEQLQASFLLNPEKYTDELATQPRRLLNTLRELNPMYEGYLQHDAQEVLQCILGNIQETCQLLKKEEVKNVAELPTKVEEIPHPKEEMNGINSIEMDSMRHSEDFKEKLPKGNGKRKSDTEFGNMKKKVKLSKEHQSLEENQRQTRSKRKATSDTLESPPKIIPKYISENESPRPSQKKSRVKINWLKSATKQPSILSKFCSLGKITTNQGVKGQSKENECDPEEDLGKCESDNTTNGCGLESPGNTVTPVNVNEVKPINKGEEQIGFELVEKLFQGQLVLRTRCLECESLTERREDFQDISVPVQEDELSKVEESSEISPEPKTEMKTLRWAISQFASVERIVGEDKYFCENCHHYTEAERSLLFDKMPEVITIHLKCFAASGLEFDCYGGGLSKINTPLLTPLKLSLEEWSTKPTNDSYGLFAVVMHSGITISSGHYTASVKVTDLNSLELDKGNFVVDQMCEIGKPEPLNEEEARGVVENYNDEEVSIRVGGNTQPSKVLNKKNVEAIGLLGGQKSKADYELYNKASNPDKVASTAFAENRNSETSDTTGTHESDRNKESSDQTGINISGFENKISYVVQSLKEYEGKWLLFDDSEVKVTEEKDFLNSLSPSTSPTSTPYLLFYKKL
Glucocorticoid receptor (Homo sapiens), sequence (P04150 whole entry, looked up, the tested form may be a part): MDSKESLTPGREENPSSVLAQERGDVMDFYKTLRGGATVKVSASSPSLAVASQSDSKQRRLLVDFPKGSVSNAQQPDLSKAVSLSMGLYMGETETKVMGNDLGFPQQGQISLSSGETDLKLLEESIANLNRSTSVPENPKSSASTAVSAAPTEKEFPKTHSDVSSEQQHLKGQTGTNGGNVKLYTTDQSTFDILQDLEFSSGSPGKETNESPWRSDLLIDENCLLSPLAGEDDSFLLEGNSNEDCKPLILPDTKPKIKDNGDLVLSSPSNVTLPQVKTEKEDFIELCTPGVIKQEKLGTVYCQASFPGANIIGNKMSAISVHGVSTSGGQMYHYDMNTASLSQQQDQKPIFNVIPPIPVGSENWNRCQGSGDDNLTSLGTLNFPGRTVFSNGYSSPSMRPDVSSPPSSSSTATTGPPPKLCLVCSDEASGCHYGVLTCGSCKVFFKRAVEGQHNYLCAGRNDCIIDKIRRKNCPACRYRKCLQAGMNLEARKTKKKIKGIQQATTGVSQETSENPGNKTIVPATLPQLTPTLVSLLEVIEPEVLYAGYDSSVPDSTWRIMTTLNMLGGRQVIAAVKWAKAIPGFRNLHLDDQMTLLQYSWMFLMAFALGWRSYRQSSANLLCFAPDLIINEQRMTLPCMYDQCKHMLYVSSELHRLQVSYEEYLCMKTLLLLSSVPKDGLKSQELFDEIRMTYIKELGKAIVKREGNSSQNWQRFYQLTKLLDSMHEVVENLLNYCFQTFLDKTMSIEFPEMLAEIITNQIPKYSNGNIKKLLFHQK
DNA dC->dU-editing enzyme APOBEC-3G (Homo sapiens), sequence (Q9HC16 whole entry, looked up): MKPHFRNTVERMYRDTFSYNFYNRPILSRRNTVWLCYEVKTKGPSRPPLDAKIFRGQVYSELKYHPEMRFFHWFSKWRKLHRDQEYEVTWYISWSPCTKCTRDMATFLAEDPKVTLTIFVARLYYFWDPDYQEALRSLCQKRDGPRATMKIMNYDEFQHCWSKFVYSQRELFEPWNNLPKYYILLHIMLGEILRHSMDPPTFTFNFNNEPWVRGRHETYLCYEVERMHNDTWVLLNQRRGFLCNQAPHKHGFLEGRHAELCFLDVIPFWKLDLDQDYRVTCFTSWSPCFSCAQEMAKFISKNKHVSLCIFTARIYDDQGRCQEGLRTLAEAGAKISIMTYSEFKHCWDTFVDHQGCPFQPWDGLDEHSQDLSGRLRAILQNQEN
Cytochrome P450 2D6 (Homo sapiens), sequence (P10635 whole entry, looked up): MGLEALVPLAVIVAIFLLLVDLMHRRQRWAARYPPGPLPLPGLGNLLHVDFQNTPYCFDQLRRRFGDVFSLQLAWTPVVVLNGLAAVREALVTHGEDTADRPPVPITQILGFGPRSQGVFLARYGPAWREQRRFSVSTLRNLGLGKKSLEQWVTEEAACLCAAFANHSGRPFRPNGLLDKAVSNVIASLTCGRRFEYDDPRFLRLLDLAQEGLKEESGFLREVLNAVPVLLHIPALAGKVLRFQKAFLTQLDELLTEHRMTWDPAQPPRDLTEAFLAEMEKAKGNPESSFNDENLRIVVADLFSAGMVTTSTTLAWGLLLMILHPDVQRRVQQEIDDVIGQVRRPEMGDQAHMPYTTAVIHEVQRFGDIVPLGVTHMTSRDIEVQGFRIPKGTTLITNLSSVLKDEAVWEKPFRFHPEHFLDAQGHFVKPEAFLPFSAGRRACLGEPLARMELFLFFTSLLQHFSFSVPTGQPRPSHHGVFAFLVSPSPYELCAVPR
3',5'-cyclic-AMP phosphodiesterase 4B (Homo sapiens), sequence (Q07343 whole entry, looked up): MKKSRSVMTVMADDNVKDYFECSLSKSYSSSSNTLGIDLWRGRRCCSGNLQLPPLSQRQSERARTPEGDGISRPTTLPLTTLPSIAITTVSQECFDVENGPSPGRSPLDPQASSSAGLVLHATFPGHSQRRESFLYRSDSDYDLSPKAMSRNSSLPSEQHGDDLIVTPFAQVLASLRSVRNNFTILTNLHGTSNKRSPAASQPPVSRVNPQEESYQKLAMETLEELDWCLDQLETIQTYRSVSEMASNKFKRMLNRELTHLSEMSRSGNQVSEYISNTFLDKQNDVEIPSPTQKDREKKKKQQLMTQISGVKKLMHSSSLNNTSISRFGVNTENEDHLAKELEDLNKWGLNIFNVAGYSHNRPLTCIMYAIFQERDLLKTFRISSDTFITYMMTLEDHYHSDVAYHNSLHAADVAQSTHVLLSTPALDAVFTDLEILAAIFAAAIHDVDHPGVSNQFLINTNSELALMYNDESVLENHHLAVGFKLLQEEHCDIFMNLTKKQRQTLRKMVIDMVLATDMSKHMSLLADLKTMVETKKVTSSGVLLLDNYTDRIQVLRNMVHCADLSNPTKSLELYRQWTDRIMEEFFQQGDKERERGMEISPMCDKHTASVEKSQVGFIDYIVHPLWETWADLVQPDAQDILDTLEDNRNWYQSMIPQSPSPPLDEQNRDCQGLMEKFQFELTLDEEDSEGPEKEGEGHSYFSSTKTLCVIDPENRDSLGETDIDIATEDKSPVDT
Cytochrome P450 2C9 (Homo sapiens), sequence (P11712 whole entry, looked up): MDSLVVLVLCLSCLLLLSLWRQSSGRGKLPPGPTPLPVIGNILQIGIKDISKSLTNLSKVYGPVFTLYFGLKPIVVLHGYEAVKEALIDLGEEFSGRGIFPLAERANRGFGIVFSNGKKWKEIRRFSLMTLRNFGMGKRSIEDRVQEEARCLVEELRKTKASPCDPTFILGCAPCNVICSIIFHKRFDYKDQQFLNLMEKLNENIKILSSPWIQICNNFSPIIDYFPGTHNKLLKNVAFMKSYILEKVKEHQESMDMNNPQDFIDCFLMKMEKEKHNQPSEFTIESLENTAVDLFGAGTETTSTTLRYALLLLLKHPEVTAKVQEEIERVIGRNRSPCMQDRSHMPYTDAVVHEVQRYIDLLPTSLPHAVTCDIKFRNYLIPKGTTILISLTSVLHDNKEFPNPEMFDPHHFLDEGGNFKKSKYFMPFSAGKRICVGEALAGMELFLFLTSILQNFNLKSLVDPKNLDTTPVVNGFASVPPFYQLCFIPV

COc1ccccc1N1CCN(C[C@@H]2CN3C(=O)N(C)c4ccccc4C3=N2)CC1
active: Potency [1] 31.6 µM
inactive: Potency [2] > 46 µM | Potency [3] > 46 µM | Potency [4] | Potency [5] | Potency [6] | Potency [7] | Potency [8] | Potency [9]

COc1cccc(OC)c1OCCNC[C@@H]1COc2ccccc2O1
inactive: activity change, negative = inhibition [10] -5.1% | activity, negative = inhibition [11] 9.55% | Potency [2] > 46 µM | Potency [3] > 46 µM | Potency [12] | outcome [13] | Potency [6] | Potency [18] | outcome [19] | outcome [20] | outcome [21] | Potency [8] | Potency [9]
active: Potency [1] 12.6 µM and 25.1 µM | Potency [14] 2 µM and 2.51 µM | Potency [15] 0.251 µM | Potency [16] 0.794 µM | Potency [17] 10 µM

O=C1CC2(CCCC2)CC(=O)N1CCCCNC[C@H]1COc2ccccc2O1
inactive: Potency [2] > 46 µM | Potency [3] > 46 µM | Potency [12] | Potency [6] | Potency [7] | Potency [8] | Potency [9]
active: Potency [14] 631 nM | Potency [15] 5.01 µM

O=C1c2ccccc2C(Cc2ccncc2)(Cc2ccncc2)c2ccccc21
active: Potency [14] 501 nM
inactive: Potency [2] > 46 µM | Potency [3] > 46 µM | Potency [12] | Potency [6] | Potency [7] | Potency [8] | Potency [9]

COc1cc(OC)c2cc(-c3ccncc3)cnc2c1
inactive: Potency [2] > 46 µM | Potency [3] > 46 µM | Potency [12] | Potency [4] | Potency [6] | Potency [8]
active: Potency [1] 0.2 µM | Potency [9] 21.2 µM
